This is an account of results in the supplement of paper PMC4206467.

The test system of the experiment is Perkinsus marinus PRA240. Briefly: ATP content (proliferation) relative to DMSO control; higher = more parasite growth (less inhibition). The conditions noted are these: 20 µM; 4 days. Here is the method:
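Perkinsus marinus PRA240 trophozoites (2-5x10^6 cells/ml, 100 µl, 96-well) were exposed once to MMV Malaria Box compounds at 20 µM (0.1% DMSO) in triplicate. ATP content (ATPlite bioluminescence) was read at day 4 post-exposure and normalised to DMSO + cells control wells (100% activity). Compounds were identified by joining plate and well to the Malaria Box list.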
For the compound `CCOc1ccc(C2N(C)c3ccccc3N2C)cc1`, the ATP content amounted to 131%.

`COc1ccc2nc(C)cc(Nc3cccc(O)c3)c2c1`: the ATP content is 109%.

As for `CCN(Cc1ccccc1)C1CCN(Cc2cc(Br)ccc2O)CC1`, the ATP content worked out at 171%.

In turn, `CCOc1c(Cl)cc(CNCC(O)c2ccccc2)cc1OC` (centres undefined) returned an ATP content of 105%.

In the case of `CN(C)CCCNCc1ccc(-c2ccc(F)c(Cl)c2)o1`, the ATP content came to 123%.

As for `COc1ccc(N2CCN(C(CNC(=O)CC(C)(C)C)c3ccc4c(c3)OCO4)CC2)cc1` (centres undefined), the ATP content is 211%.

As to `Nc1nc(Nc2cccc(F)c2)nc2ccccc12`, the ATP content was determined as 26%.

In turn, `Cc1ccc2nc(C)cc(Nc3cccc(C(F)(F)F)c3)c2c1` gave an ATP content of 121%.

In turn, `Oc1c2c(nc3cc(-c4ccccc4)nn13)CCCC2` gave an ATP content of 47.5%.

Regarding `OC(CNC1CCCC1)Cn1c2ccccc2c2ccccc21` (centres undefined), the ATP content was found to be 148%.

The compound `O=c1nc(C=Cc2ccc(Cl)cc2)oc2ccccc12` returned an ATP content of 22.2%.

`CCN(CC)S(=O)(=O)c1ccc(-c2csc(Nc3ccc(C)c(C)c3)n2)cc1`: the ATP content turned out to be 142%.

In turn, `CCOC(=O)c1cnc2ccc(OC)cc2c1Nc1ccc(N2CCN(C)CC2)cc1` had an ATP content of 106%.

Take `Cc1cccc(N2C(=O)C3C(C2=O)C2(c4ccccc4)C(=O)C3(c3ccccc3)C(c3ccc4c(c3)OCO4)=C2c2ccc3c(c2)OCO3)c1` (centres undefined): the ATP content is 110%.

Turning to `COc1ccc(Nc2nc(NCc3ccccc3)c3ccccc3n2)cc1`, the ATP content was determined as 103%.

As to `O=C(Nc1ccc(F)c(Cl)c1)Nc1ccc(Cl)c(Cl)c1`, the ATP content amounted to 46.8%.

Regarding `CCCC(c1nnnn1C1CCCCC1)N1CCN(C(=O)c2ccco2)CC1` (centres undefined), the ATP content amounted to 115%.

Compound `COc1cccc(Nc2nc(NCCO)c3ccccc3n2)c1` returned an ATP content of 77.5%.

For the compound `CCOC(=O)C1=C(C)N=c2sc(=Cc3cc(Cl)ccc3O)c(=O)n2C1c1ccc(OC)cc1` (centres undefined), the ATP content is 61.6%.
